Compound activity (PubChem)
Hits are enriched below; roughly 12% of the tested compounds scored in any of these assays.
SARS PLP yeast – inhibitors of SARS-CoV papain-like protease in yeast. S. cerevisiae expressing SARS-CoV PLpro, growth rescue. Potency, µM (highest dose often 32.9 µM), inactives show top-dose activity, positive = growth rescue, most hits filed as activators. 0.19% of 330,000 active. AID 485353; calls by dose curve; further: 0% is about no effect; nearly all actives have a fitted effect of over 55% in size
Sm TGR inh – S. mansoni TGR enzyme inhibition; Q962Y6; purified TGR, DTNB reduction, TNB absorbance 405 nm; Potency, µM (series often up to 114 µM), without a hit: top-dose activity change, negative = inhibition, most hits filed as inhibitors; 3% of 360,000 active; AID 485364; further: on the % scale 0 is the no-effect control and ±100 the full control effect; nearly all actives have a fitted effect of over 60% in size
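First, TGR (20 nM dispensed) and NADPH were mixed with compound. Second, a 15 min room-temperature incubation followed. Third, further NADPH and then DTNB were added to start the reaction. Finally, TNB absorbance was monitored kinetically.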
Pf growth 48h – P. falciparum growth inhibition at 48 hours (one generation). P. falciparum luciferase growth in erythrocytes, 48 h. Potency, µM (top dose mostly 28.7 µM), inactives show top-dose activity change, negative = inhibition, hits mostly inhibitors. 5.9% of 310,000 active; further: on the % scale 0 is the no-effect control and ±100 the full control effect
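A one-generation exposure of luciferase-tagged malaria parasites in RPMI 1640/Albumax erythrocyte culture, 37 C and 5% CO2. Inhibition is inferred from decreased luminescence after adding detection reagent.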
Pf growth 96h – P. falciparum growth inhibition at 96 hours; AID 504834; P. falciparum luciferase reporter growth, 96 h; Potency, µM (highest dose often 28.7 µM), inactives show top-dose activity change, negative = inhibition, actives largely listed as inhibitors; 6.9% of 320,000 active; further: on the % scale 0 is the no-effect control and ±100 the full control effect
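Readout is luminescence from an integrated firefly luciferase in P. falciparum. Red cells, 2% hematocrit and 0.05% parasitemia final, were cultured with compound through two parasite generations (96 hours) at 37 C, 5% CO2.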
* marks the source's active call; other numbers are inactive results; u = inconclusive; x = no result shown. Unless noted, the call rests on the fitted dose curve; in most records, active means well fitted curve in the direction sought with a large enough effect; inconclusive means small, poorly fitted or top-dose-only effect, or another doubt; inactive means no such curve, though single readings can be large; an effect the other way counts as inactive or inconclusive. Potency means the concentration at half of the fitted maximal effect.

SMILES	SARS PLP yeast	Sm TGR inh	Pf growth 48h	Pf growth 96h
CCCOC(=O)c1ccccc1	x	x	-1.1%	2.3%
CCCN(CC(=O)Nc1ccccc1C)C(=O)c1ccc2ccccc2n1	-1.8%	-4.8%	-4.9%	5.4%
CCc1ccc(OCC(=O)Nc2ncc3c(n2)CC(C)(C)CC3=O)cc1	-1.7%	-10.4%	8.5%	3.29µM*
O=C(CSc1nc(-c2ccccc2)nc2c1CCCC2)c1ccc(F)cc1	x	9.3%	x	x
CCOC(=O)c1cc(S(=O)(=O)N2CCN(c3ccc(C(C)=O)cc3)CC2)[nH]n1	x	-0.6%	x	x
CC(=O)C1=NN(c2ccccc2)C(c2ccc3c(c2)OCO3)N1c1ccc(N2CCOCC2)cc1 (centres undefined)	3.1%	3.5%	14.7µM*	u
CCOC(=O)C(C)NC(=O)c1c2c(nc3ccccc13)C(=O)N(C1CCCCC1)C2 (centres undefined)	x	-1.5%	x	x
COc1cc(NC(=O)c2cc3cccc(OC)c3o2)cc(C(=O)Nc2cccc(C(F)(F)F)c2)c1	0.7%	17.8%	13.1µM*	10.4µM*
CCOc1ccccc1NC(=O)C(c1ccccc1)N1Cc2ccccc2C1=O (centres undefined)	x	9.5%	x	x
COc1ccc(Cn2nnnc2CN(Cc2cc3cccc(C)c3[nH]c2=O)C2CCCC2)cc1	-3.4%	-32.7%	10.4µM*	24.3%
[O-]/C(=C(\C(=S)Nc1cccc2ccccc12)[n+]1ccccc1)c1ccc2c(c1)OCCO2	4.3%	-12.1%	x	5.86µM*
O=C(NC1(C(F)(F)F)NC(=O)N(Cc2ccccc2)C1=O)c1cccnc1 (centres undefined)	-4.5%	2.0%	x	2.94µM*
Cc1ccccc1NC(=O)c1c(NC(=O)Cc2ccccc2)sc2c1CCC2	x	-3.9%	x	x
O=C1c2ccccc2-c2onc3ccc(Oc4ccccc4)c1c23	-44.7%	6.31µM*	8.4%	37.4%
Fc1cc(NCc2ccccc2)nc(NCc2ccccc2)n1	-4.0%	-10.3%	28.5%	u
CCOC(=O)Cn1c(-c2cccs2)cc2cc(Cl)ccc21	x	-0.8%	x	x
O=C(O)COc1ccc(/C=C2\SC(=Nc3ccccc3)N(c3ccccc3)C2=O)cc1	0.3%	-10.9%	0.4%	-10.0%
COC(=O)c1ccc(NC(=O)CCN2CCN(Cc3ccccc3)CC2)cc1	-1.7%	-23.5%	13.1µM*	-26.7%
CN1CCN/C1=C(/C(Cl)=C(Cl)Cl)[N+](=O)[O-]	1.2%	1.12µM*	9.0%	2.2%
Cc1cccc(-n2ncc3c(NNC(=O)c4ccccc4Cl)ncnc32)c1	x	7.2%	x	x
O=c1c(Cl)c(Cl)cnn1Cc1nnc(-c2ccc(Cl)cc2)o1	-11.6%	4.47µM*	1.4%	-42.6%
CC1=CC(c2ccccc2)n2nc(N3C(=O)c4ccccc4C3=O)nc2N1 (centres undefined)	-4.6%	35.5µM*	-8.6%	x
CCN(CC(=O)Nc1ccc(NC(C)=O)cc1)Cc1c(O)ccc2cc(Br)ccc12	-14.8%	0.794µM*	1.8%	32.0%
CC(=O)c1sc(NC(=O)CCS(=O)(=O)c2ccc(C)cc2)nc1C	6.7%	35.5µM*	u	22.0%
N#CC(C(=O)NCCc1ccccc1)c1nc2ccccc2nc1N1CCCCC1 (centres undefined)	0.6%	0.0%	u	53.8%
SMILES	SARS PLP yeast	Sm TGR inh	Pf growth 48h	Pf growth 96h
O=C(CN1CCN(Cc2ccccc2Cl)CC1)N/N=C/C=C/c1ccco1	-1.6%	20µM*	-1.5%	0.0%
COC(=O)c1cc(NC(=O)c2sc3ncn(Cc4cccc(F)c4)c(=O)c3c2C)cc(C(=O)OC)c1	x	14.9%	x	x
Cc1noc(C)c1CSCC(=O)Nc1cc(S(=O)(=O)N2CCOCC2)ccc1OC(C)C	7.7%	15.9%	u	u
COCCN(C(=O)Nc1ccccc1OC)c1nc2ccccc2s1	4.1%	-0.2%	-8.5%	15.2%
COc1ccc(N=Cc2nc(-c3ccccc3)oc2OC(C)=O)cc1	-0.5%	u	34.1%	51.2%
Cc1ccc(S(=O)(=O)N/N=C/c2ccc(O)cc2O)cc1[N+](=O)[O-]	0.7%	-5.2%	18.5%	7.2%
Cc1cccc(Cn2c(SCc3ccc(C(=O)NCCc4ccccc4)cc3)nc3ccncc32)c1	x	-0.5%	x	x
O=C(Nc1ccc(Cl)cc1)N1CCN(c2ccc3nnc(-c4ccc(F)cc4)n3n2)CC1	2.6%	2.4%	9.28µM*	u
O=C(Cc1ccccc1)Oc1ccc([N+](=O)[O-])cc1	-1.8%	-12.9%	-18.6%	u
COc1ccc(-n2c(SC3CCOC3=O)nc3ccccc32)cc1 (centres undefined)	1.3%	-25.6%	-11.3%	u
S=c1[nH]c(-c2ccc(Br)cc2)cn1CCc1ccccc1	-3.6%	0.8%	u	13.1µM*
CCCCCN(C(=O)CCC(=O)OCc1ccc(C(C)(C)C)cc1)c1c(N)n(CCCC)c(=O)[nH]c1=O	9.1%	5.3%	u	8.28µM*
COCCN1C(=O)c2ccccc2C(C(=O)NCCCN2CCCC2)C1c1c[nH]c2ccccc12 (centres undefined)	5.6%	5.5%	13.1µM*	-13.6%
COc1ccc(C(=O)C[n+]2cccc3cc(C)ccc32)cc1	5.3%	-10.9%	14.7µM*	u
CCCN1CCN(C(=O)C2CCN(c3nnc(C)c4c(C)n(-c5ccc(C)cc5)nc34)CC2)CC1	0.4%	0.7%	10.4µM*	u
CCOc1cc(C(=O)N=c2sccn2C)cc(Br)c1OC	-10.3%	0.2%	u	7.38µM*
CCOc1ccc(/C=N/NC(=O)c2ccccc2Cl)cc1CN1CC2CC(C1)c1cccc(=O)n1C2 (centres undefined)	1.7%	-18.3%	8.28µM*	-23.4%
COc1ccc(-c2cccc(C3CC=CC4C3C(=O)N(Cc3ccccc3)C4c3ccc(C(F)(F)F)cc3)c2)cc1 (centres undefined)	1.6%	1.6%	6.57µM*	7.38µM*
NS(=O)(=O)c1ccc(NC2=CC(c3ccc([N+](=O)[O-])cc3)N(c3ccc(S(N)(=O)=O)cc3)C2=O)cc1 (centres undefined)	-4.1%	17.8µM*	u	-9.5%
CCCOc1ccc(NC(=O)CC2C(=O)N(CC)C(=S)N2CCCN2CCN(Cc3ccccc3)CC2)cc1 (centres undefined)	-10.2%	-18.5%	u	4.15µM*
Cc1cc(C(=O)Nc2ccncc2)c2ccccc2n1	-4.0%	-13.3%	u	13.1µM*
C=Cn1cc[n+](CC(=O)c2ccc(Br)s2)c1	18.7%	-13.7%	u	3.29µM*
C#CCOCCOCCOCCNc1nc(N2CCN(C(=O)CCCCCCCCCCNC(=O)Cn3cc(C[C@@H](C)O)nn3)CC2)nc(N2CCN(C(=O)CCCCCCCCCCNC(=O)[C@H](CCCCN)n3cc(CCCC(=O)O)nn3)CC2)n1	0.7%	u	5.22µM*	u
COc1ccc(Cl)cc1NC(=S)NCCCN1CCCC1=O	-0.9%	50.1µM*	-2.7%	44.8%
CCCCSCCCNC(=O)c1cc(-c2cccnc2)nc2ccc(S(=O)(=O)N3CCC(C)CC3)cc12	x	0.1%	x	x
CCOc1ccccc1NC(=O)CN1c2ccccc2S(=O)(=O)c2ccccc21	x	1.5%	x	x
CCN(CC(=O)Nc1ccc(NC(C)=O)cc1)C(=O)/C=C/c1ccccc1	x	4.6%	27.5%	21.8%
CCOC(=O)N1CCN(C(=O)c2ccc3c(=O)n(CCc4ccccc4)c(=S)[nH]c3c2)CC1	-3.9%	2.5%	u	8.28µM*
COc1cccc(CNC(=O)C2CCN(C(=O)c3sccc3-n3cccc3)CC2)c1	x	-4.3%	x	x
CCCCn1cc(S(=O)(=O)c2cc(C)ccc2C)c(=O)c2cc(F)c(N3CCC(C)CC3)cc21	x	-3.3%	x	x
